Values without a mark were called inactive. Where a call stands in place of a potency, no number is given. For some assays here: Potency and affinity values are given separately. Activity calls are given as the source filed them. Unless noted, no rule for the calls is given here.
How the values were obtained:
[1] = antimalarial activity against Dd2 strain (AID 2302;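 active = growth inhibition above 50% at the single 2 µM test dose, taken to imply half-maximal potency below 2 µM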); settings: P. falciparum Dd2 in RBCs, LDH growth readout, 72 h; at 2 µM; hits give high values
[2] = human hepatoma cell viability loss – ATP luminescence, cytotoxicity control for P. falciparum antimalarial project, primary screen (AID 2303;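 active = inhibition above 50%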); settings: HepG2 viability, 24-48 h, at 10 µM, hits give high values
[3] = biological target: L-lactate dehydrogenase (Plasmodium falciparum (isolate CDC / Honduras)) (UniProt Q27743); experiment: PfLDH activity inhibition – cell lysate, 3D7 strain, counter-screen for P. falciparum growth inhibition project (AID 2304); settings: P. falciparum 3D7 crude extract, LDH APAD/NBT absorbance; at 2 µM; hits give high values
[4] = inhibition of 3D7 malaria parasite growth – strain 3D7 (AID 2306); settings: P. falciparum 3D7 erythrocytic growth, LDH absorbance, 72 h; at 2 µM; hits give high values
[5] = biological target: Calcium-dependent protein kinase 1 (Plasmodium falciparum (isolate 3D7)) (UniProt P62344); experiment: PfCDPK1 kinase inhibitors, biochemical, TCAMS library (AID 1159585; cut-off not given, nearly all actives have IC50 up to about 0.98 µM;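 also: inhibitors leave more ATP so luminescence rises with inhibition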); settings: recombinant PfCDPK1, Kinase-Glo ATP depletion luminescence
[6] = biological target: Plasmodium falciparum protein kinase 6 (PK6, PF3D7_1337100) (UniProt Q8IDW1); experiment: PfPK6 kinase inhibitors, biochemical, TCAMS library (AID 1159586); settings: recombinant PfPK6, Kinase-Glo ATP depletion luminescence
[7] = biological target: Protein kinase 7 (PK7), Plasmodium falciparum 3D7 (PF3D7_0213400) (UniProt Q7YTF7); experiment: inhibition of Plasmodium PK7 catalytic activity – biochemical, TCAMS antimalarial set, Kinase-Glo luminescence (AID 1159587); settings: recombinant PfPK7, Kinase-Glo ATP depletion luminescence
[8] = biological target: Calcium-dependent protein kinase 4 (Plasmodium falciparum (isolate 3D7)) (UniProt Q8IBS5); experiment: PfCDPK4 kinase inhibitors, biochemical, TCAMS library (AID 1159588; cut-off not given, nearly all actives have IC50 up to about 0.91 µM); settings: recombinant PfCDPK4, Kinase-Glo ATP depletion luminescence
Chain of Calcium-dependent protein kinase 4 (Plasmodium falciparum (isolate 3D7)) (Q8IBS5 whole entry, looked up): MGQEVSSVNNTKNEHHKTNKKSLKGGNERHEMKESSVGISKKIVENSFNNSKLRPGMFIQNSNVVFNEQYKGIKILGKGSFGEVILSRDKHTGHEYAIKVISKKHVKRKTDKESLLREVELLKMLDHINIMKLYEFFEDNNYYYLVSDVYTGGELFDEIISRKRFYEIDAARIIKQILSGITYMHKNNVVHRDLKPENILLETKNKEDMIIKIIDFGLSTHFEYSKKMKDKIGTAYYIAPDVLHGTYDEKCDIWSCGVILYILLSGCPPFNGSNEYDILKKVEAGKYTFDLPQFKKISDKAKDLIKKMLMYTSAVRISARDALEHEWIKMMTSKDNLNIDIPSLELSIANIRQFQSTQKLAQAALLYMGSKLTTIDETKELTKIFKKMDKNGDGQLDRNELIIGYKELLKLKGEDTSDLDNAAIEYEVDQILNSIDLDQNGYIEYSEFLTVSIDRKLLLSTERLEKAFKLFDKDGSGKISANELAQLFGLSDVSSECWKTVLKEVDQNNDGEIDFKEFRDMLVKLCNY

Chain of Calcium-dependent protein kinase 1 (Plasmodium falciparum (isolate 3D7)) (P62344 whole entry, looked up): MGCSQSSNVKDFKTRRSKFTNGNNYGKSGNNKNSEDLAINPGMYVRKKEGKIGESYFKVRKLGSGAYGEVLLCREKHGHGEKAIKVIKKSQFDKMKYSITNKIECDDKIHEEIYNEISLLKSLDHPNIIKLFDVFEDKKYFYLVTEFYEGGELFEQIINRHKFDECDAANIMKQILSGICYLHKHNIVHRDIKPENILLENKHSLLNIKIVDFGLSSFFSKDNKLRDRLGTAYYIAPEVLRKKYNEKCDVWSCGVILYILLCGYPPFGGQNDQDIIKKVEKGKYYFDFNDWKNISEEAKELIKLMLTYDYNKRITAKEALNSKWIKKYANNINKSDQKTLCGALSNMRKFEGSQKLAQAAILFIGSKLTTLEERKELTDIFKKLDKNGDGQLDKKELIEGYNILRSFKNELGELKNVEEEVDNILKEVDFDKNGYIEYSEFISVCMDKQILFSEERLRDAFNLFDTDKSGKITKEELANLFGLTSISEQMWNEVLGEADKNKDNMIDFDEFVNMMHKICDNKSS
Chain of Protein kinase 7 (PK7), Plasmodium falciparum 3D7 (PF3D7_0213400) (Q7YTF7 1-343): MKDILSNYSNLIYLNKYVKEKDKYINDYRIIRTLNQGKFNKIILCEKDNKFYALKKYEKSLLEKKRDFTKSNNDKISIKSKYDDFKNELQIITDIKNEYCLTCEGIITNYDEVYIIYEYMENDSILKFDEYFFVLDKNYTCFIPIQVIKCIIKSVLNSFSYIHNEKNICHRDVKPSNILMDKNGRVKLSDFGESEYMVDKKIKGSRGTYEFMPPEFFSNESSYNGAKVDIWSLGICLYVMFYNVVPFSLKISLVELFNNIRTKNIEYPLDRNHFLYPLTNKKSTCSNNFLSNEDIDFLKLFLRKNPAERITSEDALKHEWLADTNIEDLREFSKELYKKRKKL
Chain of Plasmodium falciparum protein kinase 6 (PK6, PF3D7_1337100) (Q8IDW1 1-305): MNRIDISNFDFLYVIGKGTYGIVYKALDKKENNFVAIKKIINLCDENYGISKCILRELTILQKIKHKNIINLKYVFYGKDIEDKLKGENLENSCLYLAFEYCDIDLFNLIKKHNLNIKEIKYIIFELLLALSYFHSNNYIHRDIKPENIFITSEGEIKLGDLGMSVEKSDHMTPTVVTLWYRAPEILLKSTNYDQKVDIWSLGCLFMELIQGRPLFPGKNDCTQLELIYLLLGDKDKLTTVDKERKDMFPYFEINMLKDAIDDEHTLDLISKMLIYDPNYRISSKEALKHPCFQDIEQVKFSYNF
Chain of L-lactate dehydrogenase (Plasmodium falciparum (isolate CDC / Honduras)) (Q27743 whole entry, looked up): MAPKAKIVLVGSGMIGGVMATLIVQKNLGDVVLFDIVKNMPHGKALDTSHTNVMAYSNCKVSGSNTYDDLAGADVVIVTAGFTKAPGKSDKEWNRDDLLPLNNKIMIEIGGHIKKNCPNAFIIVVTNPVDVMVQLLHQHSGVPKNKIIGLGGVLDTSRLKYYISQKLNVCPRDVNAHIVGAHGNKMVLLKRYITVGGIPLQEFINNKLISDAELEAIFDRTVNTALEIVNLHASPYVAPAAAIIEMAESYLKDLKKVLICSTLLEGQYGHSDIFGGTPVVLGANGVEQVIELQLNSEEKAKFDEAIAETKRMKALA

SMILES	growth inhibition [1]	inhibition [2]	inhibition [3] [%]	growth inhibition [4]	outcome [5]	outcome [6]	outcome [7]	outcome [8]
CS(=O)(=O)Nc1ccc2c(C3CCN(CCC4CCN(C(=O)/C=C/c5ccc(Cl)c(Cl)c5)CC4)CC3)c[nH]c2c1	63% (active)	35%	-3	99% (active)	inactive	inactive	inactive	inactive
COc1cccc(OC)c1CN1CCC(N(C)CCCCCCCCCN2CCC(OC(=O)Nc3ccccc3-c3ccccc3)CC2)CC1	98% (active)	100% (active)	-1	98% (active)	inactive	inactive	inactive	inactive
FC(F)(F)c1ccc2nc(-c3cccc(-c4ccc(CNCCN5CCNCC5)cc4)c3)[nH]c2c1	0%	17%	4	96% (active)	inactive	inactive	inactive	inactive
COc1cccc(CNC[C@@H](O)[C@H](Cc2ccccc2)NC(=O)c2cc(C3CCCC3)cc(N3CCCCS3(=O)=O)c2)c1	83% (active)	7%	4	96% (active)	inactive	inactive	inactive	inactive
Cc1ccc(NC(=O)c2cccc(N3CCN(c4ccncc4)CC3)c2)cc1F	72% (active)	43%	-1	101% (active)	inactive	inactive	inactive	inactive
CN(C)c1ccc(-c2ccc(C(=O)NC3CCN(Cc4cccc(C(F)(F)F)c4)CC3)s2)cc1	77% (active)	35%	0	96% (active)	inactive	inactive	inactive	inactive
O=C(/C=C/c1ccc(Cl)c(Cl)c1)N1CCC(CNCc2cccc3cc[nH]c23)CC1	14%	1%	-2	85% (active)	inactive	inactive	inactive	inactive
COc1ccc(NC(=O)[C@H](Cc2ccccc2)Nc2cc(C)nc(NCCOc3ccccc3)n2)cc1	25%	11%	3	98% (active)	inactive	inactive	inactive	inactive
CC(C)(C)C1CCc2onc(C(=O)Nc3cc(Cl)ccc3O)c2C1 (stereo not given)	82% (active)	5%	-2	98% (active)	inactive	inactive	inactive	inactive
CC(C)(NCc1ccc(OC(F)(F)F)cc1)c1nc(-c2ccc(Cl)c(O)c2)c(-c2ccncc2)[nH]1	32%	65% (active)	-8	94% (active)	inactive	inactive	inactive	inactive
CCCCCCN(CCCCCC)CCCCNc1c2ccc(Cl)cc2nc2ccc(OC)cc12	94% (active)	65% (active)	1	100% (active)	inactive	inactive	inactive	inactive
CS(=O)(=O)N1CC2(CCN(CCC(NC(=O)NCc3ccccc3Cl)c3ccc(Cl)c(Cl)c3)CC2)c2ccccc21 (stereo not given)	98% (active)	12%	-7	85% (active)	inactive	inactive	inactive	inactive
Cc1cc(NC(=O)Nc2ccc(Oc3ccccc3)cc2)c2ccccc2n1	28%	2%	4	91% (active)	inactive	inactive	inactive	inactive
COc1ccc2nccc([C@@H](O)CN3CCC(NC(=O)C(=Cc4ccc(Cl)cc4Cl)c4ccc(-c5ccccc5)cc4)CC3)c2c1	98% (active)	1%	-2	100% (active)	inactive	inactive	inactive	inactive
CC(C)C[C@H](NC(=O)c1ccc(F)cc1)C(=O)N[C@H](/C=N/NC(=O)c1ccccc1)CCc1ccccc1	61% (active)	1%	-2	92% (active)	inactive	inactive	inactive	inactive
Fc1cccc(Nc2nc(NCCc3ccc(Cl)cc3)nc(Nc3cccc(F)c3)n2)c1	30%	-3%	6	93% (active)	inactive	inactive	inactive	inactive
O=C(NC1CCN(Cc2ccccc2O)C1)c1ccc(-c2ccccc2)cc1 (stereo not given)	25%	-5%	4	99% (active)	inactive	inactive	inactive	inactive
CC(CN1CCN(C)CC1)C(=O)Nc1ccc(-c2ccc(-c3nc4ccccc4[nH]3)cc2)cc1 (stereo not given)	87% (active)	13%	4	92% (active)	inactive	inactive	inactive	inactive
Cc1ccccc1C1CCN(C2CCC(NC(=O)/C=C/c3cccc(Cl)c3)CC2)CC1 (stereo not given)	34%	70% (active)	-3	98% (active)	inactive	inactive	inactive	inactive
COc1ccc(-c2cc(-c3nc4ccc(CN)cc4[nH]3)c(=O)n(C)c2)cc1OC	56% (active)	-12%	4	85% (active)	inactive	inactive	inactive	inactive

SMILES	growth inhibition [1]	inhibition [2]	inhibition [3] [%]	growth inhibition [4]	outcome [5]	outcome [6]	outcome [7]	outcome [8]
COc1cc(OC)cc(-c2nn(-c3ccc([N+](=O)[O-])cc3Cl)c(=S)n2Cc2ccco2)c1	100% (active)	15%	2	101% (active)	inactive	inactive	inactive	inactive
CCN(CC)CC(O)Cc1c2ccc([N+](=O)[O-])cc2nc2cc(OC)c(OC)cc12 (stereo not given)	37%	41%	-6	100% (active)	inactive	inactive	inactive	inactive
CSc1cccc(NC(=O)c2cc3ccccc3oc2=O)c1	75% (active)	-4%	4	92% (active)	inactive	inactive	inactive	inactive
O=C(Nc1ccc(-c2cccc(-c3nc4ccc(F)cc4[nH]3)c2)cc1)Nc1ccc(F)c(F)c1F	98% (active)	70% (active)	3	100% (active)	inactive	inactive	inactive	inactive
FC(F)(F)c1ccc2nc(-c3ccc(-c4ccc(CN5CCN(c6cnccn6)CC5)cc4)cc3)[nH]c2c1	50% (active)	21%	-7	99% (active)	inactive	inactive	inactive	inactive
CN1CCC(Oc2ccc(NC(=O)c3ccc4c(=O)n(Cc5ccccc5)cnc4c3)cc2Cl)CC1	20%	23%	0	95% (active)	inactive	inactive	inactive	inactive
NC(N)=Nc1ccc(OCCCCCOc2ccc(N=C(N)N)cc2)cc1	100% (active)	12%	-1	99% (active)	inactive	inactive	inactive	inactive
CC(C)N(Cc1cnc2nc(N)nc(N)c2n1)c1ccc(Cl)c(Cl)c1	98% (active)	63% (active)	-3	101% (active)	inactive	inactive	inactive	inactive
CN(CCO)Cc1cccc(-c2ccc(NC(=O)c3cccc(C#N)c3)cc2)c1	57% (active)	23%	9	97% (active)	inactive	inactive	inactive	inactive
CC(=O)Nc1nc(C(=O)Nc2ccc(-c3ccc(-c4nc5c(C)cccc5[nH]4)cc3)cc2)cs1	53% (active)	42%	-1	101% (active)	inactive	inactive	inactive	inactive
CCN(CC)C(=O)C1CCCN(C(=O)Nc2cc(C(F)(F)F)cc(C(F)(F)F)c2)C1 (stereo not given)	98% (active)	0%	-2	86% (active)	inactive	inactive	inactive	inactive
Cc1cc(C=C(P(=O)(OC(C)C)OC(C)C)P(=O)(OC(C)C)OC(C)C)c2ccccc2c1O	54% (active)	15%	-6	85% (active)	inactive	inactive	inactive	inactive
CCc1c[nH]c2c(N(c3ccccc3)S(C)(=O)=O)cc(C(=O)N[C@@H](Cc3ccccc3)[C@H](O)CNCc3cccc(C(F)(F)F)c3)cc12	98% (active)	20%	1	93% (active)	inactive	inactive	inactive	inactive
CN(Cc1ccc(-c2ccc(C(F)(F)F)cc2)cc1)C(=O)Cn1c(CCc2cccc(F)c2F)nc(=O)c2ccc(N3CCN(CCN4CCCCC4)CC3)nc21	100% (active)	100% (active)	5	101% (active)	inactive	inactive	inactive	inactive
CCc1ccccc1N1CCN(CCCCNC(=O)c2ccc(NC(=O)c3ccc(Cl)cc3)cc2)CC1	4%	21%	-4	96% (active)	inactive	inactive	inactive	inactive
Clc1ccc(C=NNc2ccnc3ccccc23)cc1	97% (active)	5%	1	100% (active)	inactive	inactive	inactive	inactive
CC(C)(C)c1nn(-c2ccccc2)c2[nH]c(=O)c(CNCc3ccc4c(c3)OCO4)cc12	32%	1%	3	92% (active)	inactive	inactive	inactive	inactive
Cc1cc(Nc2cc(Cl)cc(Cl)c2)nc(N)n1	28%	-12%	3	94% (active)	inactive	inactive	inactive	inactive
COc1ccc(C(=O)N2CCC3(CC2)C(=O)N(CC(=O)NC2CCCCC2)CN3c2ccccc2)c(OC)c1	99% (active)	4%	3	100% (active)	inactive	inactive	inactive	inactive
C=C[C@H]1CN(CCCCCCC)CC[C@H]1C[C@@H](Cc1ccnc2ccc(OC)cc12)OC(=O)[C@](OC)(c1ccccc1)C(F)(F)F	96% (active)	12%	7	96% (active)	inactive	inactive	inactive	inactive
